WRN inhibitor = WRN helicase (human) inhibition; Potency, µM (series often up to 114 µM), for inactives: top-dose activity change, negative = inhibition, actives largely listed as inhibitors; WRN helicase unwinding, fluorescent forked duplex, kinetic; 0.46% of 360,000 active; note: potency is the fitted concentration of half-maximal effect; % is set by controls: 0 for no effect and ±100 for the full control effect; nearly all actives have a fitted effect of over 55% in size
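Kinetic red-fluorescence monitoring (525/598 nm) tracks WRN helicase activity after 100 nM fluorophore-quencher forked duplex and 2 mM ATP are added to 20 nM enzyme pretreated 15 min at room temperature with compound.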
POLH inh = inhibitors of human DNA polymerase eta | Q9Y253 | recombinant Pol eta, fluorescent DNA replication assay | Potency, µM (highest dose often 114 µM), without a hit: at the top dose activity change, negative = inhibition, hits mostly inhibitors | 1.2% of 390,000 active; note: potency is the fitted concentration of half-maximal effect; % is set by controls: 0 for no effect and ±100 for the full control effect
Target sequence (Q9Y253 whole entry, looked up): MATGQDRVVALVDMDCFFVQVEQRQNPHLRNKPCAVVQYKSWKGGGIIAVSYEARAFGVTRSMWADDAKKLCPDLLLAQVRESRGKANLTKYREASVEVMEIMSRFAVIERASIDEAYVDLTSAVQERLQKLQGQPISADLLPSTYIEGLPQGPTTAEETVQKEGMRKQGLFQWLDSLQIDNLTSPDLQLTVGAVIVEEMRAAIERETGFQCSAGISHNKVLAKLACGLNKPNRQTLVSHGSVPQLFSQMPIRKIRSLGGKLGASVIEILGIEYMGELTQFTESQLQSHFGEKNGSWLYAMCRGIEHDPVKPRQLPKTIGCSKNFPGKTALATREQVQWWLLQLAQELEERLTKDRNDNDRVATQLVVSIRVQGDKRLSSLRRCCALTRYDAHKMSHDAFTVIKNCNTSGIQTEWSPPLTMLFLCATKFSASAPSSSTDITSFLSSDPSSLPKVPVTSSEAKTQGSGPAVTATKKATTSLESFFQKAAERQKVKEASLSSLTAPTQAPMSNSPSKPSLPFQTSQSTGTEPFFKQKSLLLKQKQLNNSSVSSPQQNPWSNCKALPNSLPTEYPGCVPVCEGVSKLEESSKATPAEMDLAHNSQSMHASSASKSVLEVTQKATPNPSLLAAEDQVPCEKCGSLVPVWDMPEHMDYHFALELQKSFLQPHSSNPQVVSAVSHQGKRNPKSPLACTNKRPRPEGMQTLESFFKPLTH
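Pol eta at 10 nM preincubated with compounds 15 min at room temperature; reaction started with fluorescent substrate (50 nM final) and read kinetically at 0 and 10 min.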
POLI inh = inhibitors of human DNA polymerase iota; Q9UNA4; Potency, µM (highest dose often 115 µM), inactives show top-dose activity, negative = inhibition, actives largely listed as inhibitors; 1% of 390,000 active; Pol iota fluorescent replication assay, 10 min; note: potency is the fitted concentration of half-maximal effect
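Pol iota at 10 nM preincubated 15 min with compounds at room temperature; reaction started with fluorescent substrate, 50 nM final. Fluorescence read kinetically at 0 and 10 min; buffer-only wells as negative control.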
POLK inh = inhibitors of human DNA polymerase kappa | Q9UBT6 | purified Pol kappa, fluorescent DNA synthesis assay, 10 min | 0.53% of 400,000 active | Potency, µM (top dose mostly 107 µM), for the others: at the top dose activity, negative = inhibition, most hits filed as inhibitors | AID 588579; note: potency is the fitted concentration of half-maximal effect; % is set by controls: 0 for no effect and ±100 for the full control effect
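50 nM final substrate added after 15 min RT preincubation of 10 nM Pol kappa with compound; fluorescence read at 0 and 10 min.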
POLB inh = inhibitors of human DNA polymerase beta. P06746. Pol beta primer extension/strand displacement, fluorescence kinetic. Potency, µM (doses to about 114 µM), inactives show at the top dose activity change, negative = inhibition, usual class: inhibitors. 1.3% of 340,000 active; note: potency is the fitted concentration of half-maximal effect; % is set by controls: 0 for no effect and ±100 for the full control effect
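Human Pol beta at 10 nM; strand-displacement substrate 50 nM final. Compound exposure 15 min at room temperature before start, reaction 10 min at room temperature.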
PI5P4K alpha inh = blocks human PI5P4K alpha kinase activity. P48426. PI5P4Kalpha enzyme, ADP-Glo luminescence, 60 min; hits give low values. max response, %. 1.2% of 330,000 active. AID 652105; active = max response of -50% or lower; inconclusive = between -30% and -50%; inactive = -30% or higher; note: value at the top dose of about 77 µM; % is set by controls: 0 for no effect and ±100 for the full control effect
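Controls without substrate or without enzyme flank wells where PI5P4Kalpha converts substrate using 5 microM ATP (final). Incubation lasts 60 minutes at room temperature; ADP formed is read by ADP-Glo luminescence.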
Numbers without * were called inactive; ? = inconclusive; · = no result shown; ! = not confirmed by another sample; [ ] = dose if it differs, or a comment. In the library only some 2.8% were active in any assay of this set; here they are far more common. Unless noted, calls come from the whole dose curve; as a rule, active = well fitted curve in the direction sought with a large enough effect; inconclusive = small, poorly fitted or top-dose-only effect, or another doubt; inactive = no such curve, though single readings can be large; an effect the other way counts as inactive or inconclusive.

SMILES	WRN inhibitor	POLH inh	POLI inh	POLK inh	POLB inh	PI5P4K alpha inh
COc1ccc(NC(=O)CSc2ccc3nc(-c4ccccc4)cn3n2)c(OC)c1	·	?	?	-3%[60.1 µM]	5%	·
COc1ccc(NC2CCCN(C(=O)CCN3CCOCC3)C2)cc1 (stereo not given)	4%	-3%	79µM*	-2%	4%	-8
CC1(C)Cc2nc3sc4c(SCC(=O)NCc5ccco5)ncnc4c3cc2CO1	-24%	22µM*	-16%	-10%	?	-15
OCCNC(=S)Nc1ccc2nsnc2c1	6%	-17%	20µM*	-6%	1%	6
COc1cc(/C=N/Nc2nc(=O)[nH]nc2C)cc([N+](=O)[O-])c1O	-11%	-13%	12%	0%	-14%	-52*
CO[C@@]1(NC(=O)Cc2cccs2)C(=O)N2C(C(=O)O)=C(COC(N)=O)CSC21 (stereo not given in full)	·	·	·	32µM*	·	·
COc1cc(/C=N/Nc2ccccc2[N+](=O)[O-])cc(OC)c1O	-1%	-10%	60%	5%	2%	6
CN(C)S(=O)(=O)N(CC(=O)NCCSCc1ccccc1)c1ccccc1	-12%[11.6 µM]	?	?	?	35µM*	?
CCOC(=O)COc1nc(-c2ccco2)cc(-c2ccco2)c1C#N	-16%	-1%	50µM*	?	?	?
CCC[n+]1c(/C=C/c2c(OC)cc(OC)cc2OC)ccc2ccccc21	·	·	?	-21%	·	·
Cc1cccc2c(N=O)c(O)[nH]c12	-11%	35µM*	-21%	-21%	-6%	-59*
CC1=NN(c2ccc(C)cc2C)C(=O)C1C(c1cccc(O)c1)C1C(=O)N(c2ccc(C)cc2C)N=C1C (stereo not given)	-18%	-21%	1.3µM*	-4%	36%	3
O=c1cc(N2CCOCC2)oc2c1ccc1ccccc12	·	·	·	18%[60.1 µM]	·	·
Cc1cccn2c(=O)c3cc(C#N)c(=NC(=O)c4cccs4)n(CC(C)C)c3nc12	0%	13%	18%	6%	-8%	1
COc1ccc(CNC(=O)Nc2cc(C)cc(C)c2)cc1	0%	-1%	20%	-1%	32µM*	5
CCc1nnc(NC(=O)CSc2nc3[nH]c(=O)cc(O)c3s2)s1	-25%	?	?	?	·	-27
O=C(Nc1ccccc1)C12CC1/C(=N\O)c1ccccc1O2 (stereo not given)	·	·	·	4%[19.4 µM]	·	·
O=C(Nc1ccc(Cl)cc1F)c1cnc2sc(N3CCOCC3)nn2c1=O	·	-13%	29%	3%	1%	·
CCOC(=O)c1c(C)[nH]c(C)c1S(=O)(=O)N(C)CC(=O)Nc1cc(Cl)ccc1C	·	-19%	17%	-1%	1%	·
Cn1c(NN)nc2c1c(=O)n(Cc1ccccc1)c(=O)n2C	-6%	?	?	-16%	40µM*	-58*
COc1cc(-c2noc(-c3ccc(N(C)C)c([N+](=O)[O-])c3)n2)cc(OC)c1OC	·	-18%	?	-10%	28µM*	·
O=C(O)CCc1ccc(-c2ccccc2)n1-c1cccc(Br)c1	·	-1%	10%	-5%	?	·
COc1cccc2c1C(=O)/C(=C\c1ccc(N(C)C)cc1)C2	·	·	23%	-9%	·	·
CC(=O)c1cccc(-n2c(CCC(=O)O)ccc2-c2cccs2)c1	?	?	50µM*	-34%	?	·
Cc1nc2cc(NC(=O)NCCCO)ccc2o1	0%	-9%	79%	-5%	-8%	-10
SMILES	WRN inhibitor	POLH inh	POLI inh	POLK inh	POLB inh	PI5P4K alpha inh
CCC(=O)Nc1nnc(CCc2ccccc2)s1	0%	-4%	19%	-1%	-8%	?
CCOc1ccc(S(=O)(=O)Nc2ccc(-c3ccc(OC)nn3)cc2)cc1	·	-13%	-7%	-5%[60.1 µM]	0%	·
COc1ccc(OC)c(-c2nnc3n2N=C(c2ccc(OC(F)F)c(OCC4CC4)c2)CS3)c1	·	-24%	?	-31%	·	·
O=c1nc(/C=C/c2cccn2-c2ccc([N+](=O)[O-])cc2)cc(C(F)(F)F)[nH]1	?	45µM*	40µM*	89µM*	?	-69*
COC(=O)c1ccccc1NC(=O)c1cc2nc(C3CC3)cc(C(F)(F)F)n2n1	-5%[57.1 µM]	79µM*	?	-22%	50µM*	·
O=C(OCc1cc(=O)n2nc(-c3cccs3)sc2n1)c1ccccc1	·	79µM*	79µM*	-23%	35µM*	·
CCOC(=O)c1ccc(NC(=O)Nc2cccc(C)n2)cc1	3%	-6%	-15%	-1%	1%	-1
Cc1cccn2c(=O)c3cc(C#N)c(=NC(=O)c4ccccc4)n(Cc4ccco4)c3nc12	50µM*!	25µM*	?	?	·	-73*!
Cc1cccc(NC2=NCC(=O)N2Cc2cccs2)c1	50µM*	-1%	34%	-12%	-16%	0
O=C1c2c(O)cc(O)cc2O[C@@]12c1c(cc(O)c3c1O[C@H](c1ccc(O)cc1)[C@@H](O)C3)O[C@@H]2c1ccc(O)cc1	-10%[11.6 µM]	-19%	?	?	-11%	-22
COc1ccc(-n2cc(-c3ccccc3)c3c(NCCc4ccc(OC)c(OC)c4)ncnc32)cc1	·	-20%	5%	-7%[60.1 µM]	-8%	·
CC[C@H](C)[C@H](NC(=O)[C@H](Cc1ccc(O)cc1)NC(=O)CNC(=O)[C@@H]1CCCN1C(=O)[C@H](CC(=O)O)NC(=O)[C@@H](N)CS)C(=O)NCC(=O)N[C@@H](CO)C(=O)N[C@@H](CCCN=C(N)N)C(N)=O	·	·	·	9%[60.1 µM]	·	·
[O][C@H]1[C@@H](O)[C@@H](CO)O[C@@H](O[C@@H]2[C@@H]3OC[C@H]2O[C@H](O[C@@H]2[C@@H](O)[C@H](C[C@@H]4[C@@H]5OC[C@H]4O[CH][C@@H]5O)O[C@H](CO)[C@@H]2OS(=O)(=O)O)[C@@H]3OS(=O)(=O)O)[C@@H]1O	·	·	·	32µM*	·	·
C[C@@H]1[C@H](c2ccccc2)OCCS(=O)(=O)N1Cc1ccc(F)cc1	·	·	3%	-10%	·	·
COc1ccc(NC(=O)c2cc(C)nc3c2c(C)nn3-c2ccc(C)cc2)cc1OC	·	-10%	29%	-10%	2%	·
CCOc1ccc(Cn2nnc(C(=O)NCCc3ccccc3)c2N)cc1	-1%	-12%	-5%	13%	23%	3
COc1ccc(-c2cn3c(n2)sc2cc(C(=O)Nc4cccc(SC)c4)ccc23)cc1	·	-9%	15%	-10%	11%	·
